# Assay results published in PubChem BioAssay AID720565 (National Center for Advancing Translational Sciences (NCATS), 2013).
# Results filed as inconclusive are left out. The source made the active and inactive calls. Calls come from the whole dose curve; as a rule, active = well fitted activation curve with a large enough effect; inconclusive = small, poorly fitted or top-dose-only effect; inactive = no such curve, though single readings can be large or run the other way.
# Assay: qHTS for small molecules that induce genotoxicity in ELG1 expressing cells: Confirmatory Assay for Cherry-picked Compounds; note: nearly all actives have a fitted effect of over 35% in size
# Conditions: ELG1-luciferase reporter cells, luminescence, 16 h; series mostly up to 46.1 µM
# Method in brief: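 Cells carrying the ELG1-luciferase reporter were exposed to compound for 16 hr at 37 C, 5% CO2, at 2,000 cells per well. Rise in luciferase activity, read with ONE-Glo after 30 min at room temperature, indicates genotoxic stress.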
# Potency is the fitted concentration of half-maximal effect.
row,Structure (SMILES),Potency
1,O=C(CSc1nnc(Cc2ccccc2)o1)Nc1ccc(Br)cn1,inactive
2,O=c1nc2sc3ccccc3n2c(=O)n1-c1cccc(Cl)c1,5 µM (active)
3,COc1cccc(/C=C/c2cnc3ccccc3n2)c1OC,0.397 µM (active)
4,CCOC(=O)N1CCN(C(=O)CSCC(=O)Nc2nc(-c3ccccc3)cs2)CC1,inactive
5,COc1cccc(-c2cc(NCc3cccs3)ncn2)c1,3.97 µM (active)
6,Cc1cc(C)cc(NC(=O)CCc2nc3sc4c(c3c(=O)[nH]2)CCCC4)c1,inactive
7,O=C(Nc1ccccn1)c1sc2ccccc2c1Cl,0.223 µM (active)
8,Cc1cc2ncc(-c3ccccc3)nc2cc1C,1.41 µM (active)
9,CNc1ccc(/C=C2\C=Cc3ccccc32)cc1,0.792 µM (active)
10,COc1ccc(-c2cc3cc(F)ccc3cn2)cc1,2.23 µM (active)
11,CSc1ccc(C(=O)c2[nH]c(=O)[nH]c2C)cc1,31.5 µM (active)
12,CCOC(=O)N1CCN(C(=O)CSCC(=O)Nc2nc(-c3ccc(-c4ccccc4)cc3)cs2)CC1,inactive
13,O=C(OCC(=O)N1CCCCC1)c1cccs1,14.1 µM (active)
14,Cc1nc2cc(-c3ccccc3)nn2c(N)c1-c1ccccc1,0.629 µM (active)
15,Cc1ccc(C(=O)NN=CC(=O)c2ccccc2)c(C)c1,6.28 µM (active)
16,CN(C)c1ccc(N=Nc2ccc(/C=C/c3ccnc4ccccc34)cc2)cc1,4.45 µM (active)
17,O=C(Nc1ccccn1)c1sc2ccc([N+](=O)[O-])cc2c1Cl,4.99 µM (active)
18,O=C(CSc1ncnc2sccc12)N1CCCCC1,15.8 µM (active)
19,O=C(COc1ccccc1F)Nc1ccc(-c2nc3ccccc3s2)cc1,5 µM (active)
20,COc1cccc2oc(-c3ccccc3)cc(=O)c12,4.45 µM (active)
